# Test results taken from PubChem BioAssay.
# Values joined by “and” are separate entries in the source; they are usually repeats but may differ in a detail not shown here. Equal values may be shown once. Records with an inconclusive call do not appear. For some assays here: Entries with a potency or affinity are not part of this list. Active and inactive are the calls of the source. Rule as the data show it, unless noted: active = inhibition above about 80%; inactive = the rest.
# Experiments:
# [1] = polyglutamine-triggered caspase-3 activation inhibitors, cell-based (AID 1583); settings: polyglutamine-induced caspase-3 activation, cell assay; stronger effect = higher value;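 tested at 10 µM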
# [2] = suppressors of polyQ aggregation in yeast, 75Q-TubU reporter (AID 1593); settings: Yeast 75Q polyglutamine aggregation reporter
# [3] = rescue of polyQ-huntingtin neuronal dysfunction in worms, whole organism, C. elegans mechanosensory neurons, N-terminal huntingtin (AID 1599); settings: touch response, stronger effect = higher value
# [4] = inhibitors of mitochondrial cytochrome c release, biochemical, purified mitochondria (AID 1603); settings: stronger effect = lower value;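 also: mouse liver mitochondria challenged with calcium chloride; signal normalized to the plate average as 100%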
# [5] = inhibitors of polyQ protein aggregation (AID 1604); settings: polyglutamine-induced protein aggregation inhibition assay; stronger effect = higher value; tested at 2.5 µM
# [6] = enhancers of glutamate uptake in motor neurons, MN-1 cell line (AID 1612); settings: MN-1 motor neuron cells, stronger effect = higher value;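 also: tested at 1 µM final; 0% = mean of DMSO vehicle wells on each plate; positive means more glutamate uptake than control and negative means less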
# [7] = reducers of polyQ inclusions in PC12 cells, cell-based, NGF-treated PC12, GFPQ80 (AID 1614); settings: PC12 NGF-treated GFP-polyQ80 inclusion reduction;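 also: lower means fewer inclusions and 0 means no inclusions at all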
# [8] = suppressors of polyglutamine aggregation in yeast, 75Q-TubH (AID 1616); settings: S. cerevisiae 75Q-TubH polyglutamine aggregation suppression; stronger effect = higher value
# [9] = LFS_MB_1R medulloblastoma cell growth inhibition, synergistic combos for chromothripsis tumors, cisplatin or BGB combos (AID 1671452); settings: LFS_MB_1R medulloblastoma cells, stronger effect = higher value;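 also: cells exposed for 96 hours before readout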
# [10] = CRL2098 osteosarcoma cell growth inhibition, synergistic combos for chromothripsis tumors, BGB or cisplatin IC20 combos (AID 1671454); settings: CRL2098 osteosarcoma cells, drug combinations, stronger effect = higher value;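 also: cells exposed for 96 h before readout; 0% = vehicle DMSO and 100% = killing by high DMSO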
# [11] = HD-MB03 medulloblastoma cell growth inhibition, synergistic combos for chromothripsis tumors, BGB or cisplatin IC20 combos (AID 1671455; in the data active = inhibition above about 83%;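 also: 0% = vehicle DMSO and 100% = high DMSO as cytotoxic control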); settings: HD-MB03 medulloblastoma cells, stronger effect = higher value
# [12] = UWB1.289 ovarian carcinoma cell growth inhibition, synergistic combos for chromothripsis tumors, BGB or cisplatin combos (AID 1671456); settings: UWB1.289 ovarian carcinoma cells, stronger effect = higher value;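 also: cells exposed to compound for four days; 0% = vehicle DMSO and 100% = killing by high DMSO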
# [13] = LFS_MB_2R medulloblastoma cell growth inhibition, synergistic combos for chromothripsis tumors, cisplatin combos (AID 1671457); settings: LFS_MB_2R medulloblastoma cells, stronger effect = higher value;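 also: cells exposed to compound for four days before readout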
# [14] = UWB1.289_BRCA1 ovarian cancer growth, cell-based, BGB or cisplatin combinations (AID 1671459); settings: UWB1.289 BRCA1 ovarian carcinoma, drug combinations, stronger effect = higher value
# [15] = human astrocyte viability loss, single and combined drugs, cytotoxicity control for chromothriptic childhood tumor combination screen, cell-based, BGB or cisplatin IC20 combos (AID 1671460); settings: Human astrocytes, drug combinations, stronger effect = higher value;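 also: cells exposed to compounds for 96 hours before viability readout; 0% = vehicle and 100% = killing control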
# [16] = molecular target: ATP-dependent translocase ABCB1 (Homo sapiens) (UniProt P08183); experiment: MDR1 (ABCB1) efflux transporter inhibition, cell-based (AID 377; in the data active = fluorescence slope change above about 50%); settings: MDR1-expressing cells, fluorescent substrate accumulation slope; stronger effect = higher value; concentration not given here
# [17] = measured here: combination with cisplatin, at 0.5 µM
# [18] = measured here: combination with cisplatin, at 5 µM
# Sequence of ATP-dependent translocase ABCB1 (Homo sapiens) (P08183 whole entry, looked up): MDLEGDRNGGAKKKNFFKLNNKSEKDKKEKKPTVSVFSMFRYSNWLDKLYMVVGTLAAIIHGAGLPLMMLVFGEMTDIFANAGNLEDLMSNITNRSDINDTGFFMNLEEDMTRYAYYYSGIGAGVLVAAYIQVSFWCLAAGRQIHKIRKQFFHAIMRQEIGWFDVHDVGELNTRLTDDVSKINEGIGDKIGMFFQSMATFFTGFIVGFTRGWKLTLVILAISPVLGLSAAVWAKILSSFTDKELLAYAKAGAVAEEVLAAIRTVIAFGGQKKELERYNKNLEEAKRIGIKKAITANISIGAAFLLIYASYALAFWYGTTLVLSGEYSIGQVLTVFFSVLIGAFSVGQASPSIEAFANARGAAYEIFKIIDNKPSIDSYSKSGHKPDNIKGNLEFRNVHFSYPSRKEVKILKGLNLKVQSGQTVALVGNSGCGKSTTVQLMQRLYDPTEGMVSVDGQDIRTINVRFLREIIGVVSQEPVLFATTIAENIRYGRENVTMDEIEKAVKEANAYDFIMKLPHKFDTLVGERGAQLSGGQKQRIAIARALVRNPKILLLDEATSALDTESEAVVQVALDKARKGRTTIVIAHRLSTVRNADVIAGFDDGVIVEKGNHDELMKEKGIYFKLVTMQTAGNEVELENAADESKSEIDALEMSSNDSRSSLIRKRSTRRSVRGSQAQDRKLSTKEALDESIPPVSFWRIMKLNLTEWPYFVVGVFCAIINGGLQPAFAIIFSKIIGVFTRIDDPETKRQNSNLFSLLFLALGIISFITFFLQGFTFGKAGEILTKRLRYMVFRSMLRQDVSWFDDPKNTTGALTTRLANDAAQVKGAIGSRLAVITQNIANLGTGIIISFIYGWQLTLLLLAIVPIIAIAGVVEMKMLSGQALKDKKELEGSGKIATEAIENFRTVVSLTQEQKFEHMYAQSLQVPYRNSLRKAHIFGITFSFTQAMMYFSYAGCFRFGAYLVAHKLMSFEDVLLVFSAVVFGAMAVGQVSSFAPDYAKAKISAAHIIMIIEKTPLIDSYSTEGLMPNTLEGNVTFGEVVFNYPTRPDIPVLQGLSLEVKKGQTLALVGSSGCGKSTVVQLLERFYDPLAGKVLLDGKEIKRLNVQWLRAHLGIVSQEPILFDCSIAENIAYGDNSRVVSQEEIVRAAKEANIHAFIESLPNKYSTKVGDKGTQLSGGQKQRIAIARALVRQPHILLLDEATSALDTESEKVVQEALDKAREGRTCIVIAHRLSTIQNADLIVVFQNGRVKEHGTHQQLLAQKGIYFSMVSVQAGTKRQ
compound,measurement,setting,value
CC(C)=CCC/C(C)=C/CO,inhibition,[1],23.2%
same,score,[2],1.12
same,rescue above control,[3],3.94
same,cytochrome c release ratio,[4],1.17
same,inhibition of aggregation,[5],60.6%
same,glutamate uptake change,[6],5.29%
same,inclusion score,[7],2
same,aggregation suppression score,[8],1.02
CC(=O)NC(Cc1ccccc1)C(=O)O (stereo unspecified),inhibition,[1],6.15%
same,score,[2],1.35
same,rescue above control,[3],4.38
same,cytochrome c release ratio,[4],0.42
same,inhibition of aggregation,[5],85.9%
same,glutamate uptake change,[6],12.1%
same,inclusion score,[7],2
same,aggregation suppression score,[8],1.23
Nc1nc(Cl)nc2c1ncn2[C@@H]1O[C@H](CO)[C@@H](O)[C@@H]1F,inhibition,[9]; at 0.5 µM,-12.4% (inactive) and -0.15% (inactive)
same,inhibition,"[9]; measured here: combination with BGB IC40, at 0.05 µM",-16.1% and -38.3%
same,inhibition,[9]; [17],76.7% and 60.5%
same,inhibition,[9]; [18],89.1% and 86.1%
same,inhibition,[10]; at 0.5 µM,79.4% (inactive) and 75.9% (inactive)
same,inhibition,"[10]; measured here: combination with BGB at IC20, at 0.5 µM",67.5% and 66%
same,inhibition,"[10]; measured here: combination with cisplatin at IC20, at 0.5 µM",88.5% and 80.9%
same,inhibition,[11]; at 0.5 µM,92.5% (active) and 92.1% (active)
same,inhibition,"[11]; measured here: combo with BGB at IC20, at 0.5 µM",86.9% and 84.3%
same,inhibition,"[11]; measured here: combo with cisplatin at IC20, at 0.5 µM",96.9% and 97.4%
same,inhibition,[12]; at 0.5 µM,42.4% (inactive) and 38.2% (inactive)
same,inhibition,"[12]; measured here: inhibition with BGB combination, at 0.05 µM",-20.1% and -11.3%
same,inhibition,"[12]; measured here: inhibition with cisplatin combination, at 0.05 µM",-17.8% and -24.8%
same,inhibition,[13]; at 0.5 µM,9.11% (inactive) and 33.6% (inactive)
same,inhibition,[13]; [17],55% and 57.2%
same,inhibition,[13]; [18],80.6% and 87.7%
same,inhibition,"[14]; BGB combination, concentration series, at 5 µM",76.8% and 56.9%
same,inhibition,[14]; at 0.5 µM,50.9% (inactive) and 49.8% (inactive)
same,inhibition,"[14]; cisplatin combination, concentration series, at 5 µM",99% and 94.5%
same,inhibition,[15]; at 0.5 µM,68.3% (inactive) and 72.7% (inactive)
same,inhibition,"[15]; measured here: combo with BGB IC20, at 0.5 µM",68.2% and 76%
same,inhibition,"[15]; measured here: combo with cisplatin IC20, at 0.5 µM",58.4% and 59.2%
COc1cc(N)c(Cl)cc1C(=O)NC1CCN(CCCOc2ccc(F)cc2)CC1OC (stereo unspecified),fluorescence slope change,[16],62% (active)
CCN(CC)CCOc1ccc2c(c1)C(=O)c1cc(OCCN(CC)CC)ccc1-2,inhibition,[1],-90.6%
same,score,[2],1.3
same,rescue above control,[3],-4.59
same,cytochrome c release ratio,[4],0.81
same,inhibition of aggregation,[5],63.2%
same,glutamate uptake change,[6],22.5%
same,aggregation suppression score,[8],1.61
CN(C)CCCOc1nn(Cc2ccccc2)c2ccccc12,fluorescence slope change,[16],153% (active)
O=C(O)CN(CC(=O)O)Cc1cc2c(-c3ccccc3C(=O)O)c3cc(CN(CC(=O)O)CC(=O)O)c(=O)cc-3oc2cc1O,inhibition,[1],-215%
same,score,[2],1.05
same,rescue above control,[3],-5.14
same,cytochrome c release ratio,[4],0.86
same,inhibition of aggregation,[5],0%
same,glutamate uptake change,[6],13.5%
same,inclusion score,[7],0
same,aggregation suppression score,[8],0.687
CC(=O)OCC(=O)[C@@]1(O)CCC2C3CCC4=CC(=O)CC[C@]4(C)C3[C@@H](O)C[C@@]21C (stereo partly specified),inhibition,[1],6.86%
same,score,[2],1.36
same,rescue above control,[3],-8.68
same,cytochrome c release ratio,[4],1.12
same,inhibition of aggregation,[5],66.2%
same,glutamate uptake change,[6],16.2%
same,inclusion score,[7],2
same,aggregation suppression score,[8],0.966
CC[C@@H](CO)NCCN[C@@H](CC)CO,inhibition,[1],-11.7%
same,score,[2],1.09
same,rescue above control,[3],2.87
same,cytochrome c release ratio,[4],1.07
same,inhibition of aggregation,[5],43.6%
same,glutamate uptake change,[6],-22.3%
same,inclusion score,[7],2
same,aggregation suppression score,[8],1.18
